Source: PubChem (several laboratories)
APP transl inh: APP translation inhibition; inhibition, % at 2 µM; 190,000 compounds, 0.82% hits; SH-SY5Y APP 5'UTR-luciferase reporter, luminescence; AID 1285;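 active means inhibition above a set limit, derived from the sample mean plus 3 SD, cut at about 45% in these data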
KLF5 inhibitor: inhibitors of KLF5 expression | AID 1700 | DLD-1 KLF5 promoter-luciferase reporter, luminescence | inhibition, % at 5 µM | 290,000 compounds, 0.23% hits;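 active means inhibition above a per-plate limit of that plate's mean compound inhibition plus 3 SD, cut at about 60% in these data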;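 further: 0% = DMSO wells and 100% = LY294002 at 200 µM; higher means less KLF5 promoter-driven luciferase light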
IEC-6 cytotox: kills IEC-6 intestinal cells in KLF5 counter-screen. IEC-6 cytotoxicity, luminescence viability. inhibition, % at 5 µM. 290,000 compounds, 0.78% hits; in the data active means inhibition above about 22%;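 further: 0% = plate median of test compound wells and 100% = cytotoxic reference compound wells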
aSyn UTR inh: MLPCN primary screen, SNCA 5' untranslated region; 300,000 compounds, 0.82% hits; alpha-synuclein 5'UTR reporter, inhibitor activity; inhibition, % (tested at 7.5 µM); AID 1813; in the data active means inhibition above about 60%;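 further: H4 neuroglioblastoma cells stably carrying SNCA 5'UTR luciferase fusion; 0% = DMSO wells and 100% = positive control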
Ba/F3 V617F tox: reduce viability of Ba/F3 cells dependent on JAK2V617F; 220,000 compounds, 1.1% hits; inhibition, % at 5.6 µM; Ba/F3 EpoR-JAK2V617F viability, ATP luminescence;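 active means inhibition above the campaign mean plus 3 SD over all tested compounds, cut at about 24% in these data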;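 further: cytokine-independent growth of Ba/F3 cells driven by EpoR plus mutant JAK2; 0% = DMSO-treated cells and 100% = JAK inhibitor I control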
BaF3 tox: reduces parental Ba/F3 cell viability, JAK2V617F counter-screen | CellTiter-Glo ATP luminescence | inhibition, % at 5.6 µM | 220,000 compounds, 1.1% hits | AID 1486;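 active means inhibition above a per-campaign cutoff, the mean inhibition of all tested compounds plus 3 SD, cut at about 27% in these data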;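 further: 0% = DMSO wells and 100% = JAK Inhibitor I control wells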
BaF3 parental 2: parental Ba/F3 viability inhibition for JAK2V617F counter-screen. shares compounds with Ba/F3 V617F tox. CellTiter-Glo luminescence; cells kept alive by added IL-3. inhibition, % at 5.6 µM. 580 compounds, 31% hits;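 active means cell growth inhibition above the hit limit set in the earlier mutant JAK2 cell screen, cut at about 27% in these data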;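 further: plate controls were DMSO-treated cells for no effect and JAK Inhibitor I control wells for full effect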
JAK2V617F conf: confirmation: loss of viability in JAK2V617F-dependent Ba/F3 cells. shares compounds with Ba/F3 V617F tox. Ba/F3 EpoR-JAK2V617F viability, CellTiter-Glo luminescence. inhibition, % at 5.6 µM. 580 compounds, 66% hits;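 active means mean inhibition above the hit cutoff derived in the earlier primary screen, cut at about 25% in these data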;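 further: 0% = DMSO-treated cells and 100% = JAK inhibitor I control wells; higher means lower luminescence from reduced cell ATP and viability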
Active calls of the source: *; · = no result given. A selection: hits, their analogues and other compounds. The true share with any hit is near 2.2%.

SMILES	APP transl inh	KLF5 inhibitor	IEC-6 cytotox	aSyn UTR inh	Ba/F3 V617F tox	BaF3 tox	BaF3 parental 2	JAK2V617F conf
CCN(Cc1ccccc1)C(=O)c1ccc(N(C)S(=O)(=O)c2ccc(C)cc2)cc1	·	·	·	38.6	·	·	·	·
Cc1oc2c(C)c3oc(=O)c(CCC(=O)N4CCC(C(=O)NCCC(=O)O)(c5ccccc5)CC4)c(C)c3cc2c1C	·	-2.7	0.5	-8.6	·	·	·	·
COC(=O)CCS(=O)(=O)c1nc(-c2ccccc2)cc(C(F)(F)F)n1	21.1	-23.1	4.0	-73.2	2.6	7.1	·	·
C#CC[N+](C)(C)CC#Cc1ccc(Cl)cc1	6.8	-2.3	3.5	11.0	32.0*	18.3	28.5*	82.9*
Cc1cnc(NC(=O)C2CCC(C(C)(C)C)CC2)s1 (stereo not drawn)	·	-34.5	5.2	-63.5	·	·	·	·
CCOc1ccc(OCCC(=O)N(CCC(C)C)c2c(N)n(Cc3ccccc3)c(=O)[nH]c2=O)cc1	·	·	·	-0.1	·	·	·	·
N#CC1=C2SCC(O)(c3ccccc3)N2C(=O)CC1c1ccccc1F (stereo not drawn)	-2.9	21.3	14.9	-18.0	26.6*	17.5	19.8	25.2*
O=C(c1ccccc1)c1ccccc1N1C(=O)C=CC1=O	·	-16.1	6.9	21.1	32.0*	1.8	-2.2	26.2*
COc1ccccc1NC(=O)c1ccccc1C(=O)Nc1ccccc1OC	·	13.3	3.6	-9.2	·	·	·	·
CCOc1ccc2nc(SCC(=O)NC(=O)C(C)C)sc2c1	7.1	-43.7	-0.7	-26.5	51.0*	14.7	-3.0	-2.5
Cn1cnc([N+](=O)[O-])c1S(=O)(=O)c1ccc(Cl)cc1	10.8	-1.5	11.0	18.4	26.3*	-1.6	0.9	68.8*
N=c1c(S(=O)(=O)c2ccc(Cl)cc2)cc2c(=O)n3ccccc3nc2n1C1CCCCC1	·	-28.8	2.2	51.6	·	·	·	·
O=C(NC(NNc1ccc([N+](=O)[O-])cc1)(C(F)(F)F)C(F)(F)F)c1ccc(Cl)cc1	-4.4	-17.2	8.1	17.9	29.3*	1.2	-5.7	-3.3
CCc1nc(N=C(N)N)nc2ccccc12	-13.4	-46.2	3.1	-11.7	28.0*	16.9	13.1	53.4*
C/C(CC(=O)Nc1ccccn1)=N\NC(=O)c1cccc(C)c1	-10.2	-34.0	-3.7	-21.1	-3.4	1.6	·	·
CCCCNC(=O)CC(C(=O)N1CCc2ccccc21)n1ccnc1 (stereo not drawn)	13.9	-17.3	0.2	4.5	-3.8	0.1	·	·
CCOc1ccc(N2CC(O)(c3cccs3)[N+]3=C2CCCC3)cc1 (stereo not drawn)	-9.8	-3.4	8.3	0.0	23.5*	25.3	31.2*	46.2*
Cc1ccc(/C=N/NC(=O)C(=O)N/N=C/c2ccc(C)o2)o1	7.1	-44.3	-1.6	13.3	44.8*	0.5	-5.5	-12.1
O=C(c1ccoc1)N1CCCC(CO)(CCCc2ccccc2)C1 (stereo not drawn)	·	-43.0	-5.0	4.5	·	·	·	·
CS(=O)(=O)N1CCCC(C(=O)N2CCN(c3cccc(Cl)c3)CC2)C1 (stereo not drawn)	-14.9	-22.4	6.2	22.0	-1.8	5.5	·	·
CCN1CCN(C(=O)c2ccc(-c3nc4ccccc4s3)s2)CC1	-131.3	-104.1	1.8	-65.7	3.1	5.6	·	·
Cc1cc(=O)[nH]c2c(C)cc(S(=O)(=O)Nc3ccc(O)cc3)cc12	·	-11.8	0.7	-7.7	·	·	·	·
Cc1cccc(CN(C(=S)Nc2c(C)cccc2C)c2cccnc2)c1	-18.6	1.5	4.9	-32.2	102.5*	-1.1	-5.2	13.2
CCc1nn(C(C)C(=O)N2CC(C)CC(C)C2)c(=O)c2cc3occc3n12 (stereo not drawn)	·	11.7	1.4	10.1	·	·	·	·
OC1(c2ccc(Cl)c(Cl)c2)C[n+]2ccccc2N1Cc1ccccc1 (stereo not drawn)	·	-10.3	0.1	6.0	34.4*	2.9	11.9	47.7*
CN1CCN(Cc2cc(COCc3ccccc3)c3cccnc3c2O)CC1	72.3*	20.1	5.3	99.4*	37.8*	16.0	4.7	28.5*
Cc1cc(C(=O)COc2cccnc2[N+](=O)[O-])c(C)n1Cc1ccco1	5.0	-26.9	-8.8	14.2	1.9	8.4	·	·
CCOC(=O)c1[nH]c(C)c(C(=O)NC2CCCCC2)c1C	-0.1	-40.2	5.8	11.2	100.0*	5.7	-5.4	-20.8
